The source made the active and inactive calls. Entries that show only a call come without a potency. Calls come from the whole dose curve; as a rule, active = well fitted inhibition curve with a large enough effect; inconclusive = small, poorly fitted or top-dose-only effect; inactive = no such curve, though single readings can be large or run the other way. Positions of bridges follow the written chain, without caps; N, C: chain ends. Non-standard residues stand in square brackets, D forms with d. Residues, ends and D or L forms follow the SMILES beside them. ξ: configuration not given here. *: point of attachment. Octanoyl(6-Me) = CCC(C)CCCCC(=O)*; ξThr(3R) = C[C@@H](O)C(N)C(=O)O; dDab = NCC[C@@H](N)C(=O)O; Dab = NCC[C@H](N)C(=O)O
Assay: qHTS assay for measurement of the activity of small molecule inhibitors on Zika virus induced Caspase-3 activity in human astrocytoma cells (AID 1224859)
Conditions: SNB-19 ZIKV-induced caspase-3/7, luminescence, 6 h; series mostly up to 45.7 µM
Source text: National Center for Advancing Translational Sciences [NCATS]
Johns Hopkins University School of Medicine
Increase in the Caspase-3 activity indicates an activation of apoptosis cell death pathway caused by Zika virus infection in certain types of neuronal cells including human neural progenitor cells (hNPCs), astrocytes, and astrocytoma cell line (SNB-19). This cell-based caspase-3 activity assay measures the increased caspase-3 activity in the astrocytoma cell line (SNB-19) after a 6-hour Zika virus infection with a luminescence readout. A decrease in the luminescence signal in this assay by small molecule treatment indicates an inhibitory effect of that small molecule on the Zika virus induced caspase-3 activity that may correlate with its effect on reduction of Zika virus caused cell death.
The medium for SNB-19 cells is composed of RPMI 1640 (ATCC, Cat.# 30-2001), 10% fetal bovine serum (FBS) (GE healthcare Life Sciences, Cat.# SH30071.03), and 1% Pen/Strep (Gibco, Cat.# 15140-122). A Caspase-Glo 3/7 assay kit (catalog number G8092; Promega, Madison, WI) was used to detect caspase-3 activity induced by Zika virus infection in human cells. The reagent mixture was reconstituted as described in the protocol from the manufacturer. Polystyrene tissue culture treated and PDL coated white plates were obtained from Greiner Bio-One (Monroe, NC). Cells were seeded in 384- or 1536-well assay plates and cultured at 37 C with 5% CO2 for 16 to 20 hours. The typical cell seeding density in the 1536-well plate assay is 250 cells/well in 3ul medium for SNB-19 cells in tissue culture treated plates. Compounds were added to cells and incubated for one hour before addition of ZIKV solution to cells (2 FFU/cell). After incubation at 37 C with 5% CO2 for 6 hours, the reagent mixture of Caspase-Glo 3/7 assay kit was added to each well, followed by incubation at room temperature for 30 minutes. The luminescence intensity of the assay plates was measured using a ViewLux plate reader (PerkinElmer). Data were normalized by using the cell-containing wells without ZIKV as a negative control (0% induction of caspase 3/7 activity) and wells containing ZIKV infected cells (Caspase-3 activity induced) as a positive control (100% induction of caspase 3 activity). The percentage inhibitions of the increased Caspase-3 activity by small molecule inhibitors were then calculated.

SMILES | Potency
CC(C)C[C@H](NC(=O)CNC(=O)c1cc(Cl)ccc1Cl)B1OC(=O)CC(CC(=O)O)(C(=O)O)O1 (stereo not given in full) | inactive
Cn1cnc2c(F)c(Nc3ccc(Br)cc3F)c(C(=O)NOCCO)cc21 | inactive
O=C1c2cccc(O)c2C(=O)c2c(O)cc(CO)cc21 | inactive
CCOC(=O)N1CCN([N+]([O-])=NOc2ccc([N+](=O)[O-])cc2[N+](=O)[O-])CC1 | inactive
NC(=O)c1ncn([C@@H]2O[C@H](CO)[C@@H](O)[C@@H]2O)c1N | inactive
O=C(C[C@@H]1CC=CCCC(=O)O[C@H](c2ccccc2)CNC1=O)NCc1ccc(Cl)cc1 | inactive
CC(=O)OC[C@@H]1O[C@@H](n2ccc(=O)[nH]c2=O)[C@H](OC(C)=O)[C@H]1OC(C)=O | inactive
N#CC(=C(O)c1ccc(Cl)cc1Cl)c1nc2cc(Cl)ccc2c(=O)[nH]1 | inactive
COc1cc(C(=O)NC2CCN(C)CC2)ccc1Nc1ncc2c(n1)N(C1CCCC1)CCC(=O)N2C(C)C | inactive
C[C@H]1O[C@H](O[C@H]2[C@H](O)[C@@H](O)[C@@H](O[C@H]3[C@H](O)[C@@H](O)C(O)O[C@H]3CO)O[C@H]2CO)[C@H](O)[C@@H](O)[C@H]1N[C@H]1C=C(CO)[C@@H](O)[C@H](O)[C@@H]1O (stereo not given in full) | inactive
CC(C(C)N1CC(=O)NC(=O)C1)N1CC(=O)NC(=O)C1 (stereo not given) | inactive
C=CC(=O)Nc1cccc(Nc2nc(NC3CCC(N(C)C)CC3)nc3c2ncn3C(C)C)c1 (stereo not given) | inactive
CC(C=CC(=O)NO)=C[C@@H](C)C(=O)c1ccc(N(C)C)cc1 | inactive
CC(C)(C)c1nc2c3cc[nH]c(=O)c3c3cc(F)ccc3c2[nH]1 | inactive
CCNC(=O)c1cc2c(-c3cc(OCCN4CCCC4)c(Cl)cc3Cl)nc(N)nc2s1 | inactive
CCN1CCN(C(=O)N[C@H](C(=O)N[C@@H]2C(=O)N3C(C(=O)O)=C(CSc4nnnn4C)CS[C@@H]23)c2ccc(O)cc2)C(=O)C1=O | inactive
CS[C@H]1SC[C@@H]2C(=O)N(C)[C@H](C(C)C)C(=O)OC[C@H](NC(=O)c3cnc4ccccc4n3)C(=O)N[C@H](C)C(=O)N(C)[C@@H]1C(=O)N(C)[C@H](C(C)C)C(=O)OC[C@H](NC(=O)c1cnc3ccccc3n1)C(=O)N[C@H](C)C(=O)N2C | inactive
O=C(C=Cc1ccc(CN(CCO)CCc2c[nH]c3ccccc23)cc1)NO | inactive
COc1cc(OC)c(C=CS(=O)(=O)Cc2ccc(OC)c(NCC(=O)O)c2)c(OC)c1 | inactive
COc1cccc2c1C(=O)c1c(O)c3c(c(O)c1C2=O)C[C@@](O)(C(=O)CO)C[C@@H]3O[C@H]1C[C@H](N)[C@H](OC2CCCCO2)[C@H](C)O1 (stereo not given in full) | inactive

SMILES | Potency
COC(=O)C=CC(=O)OC | inactive
O=C1NC(O)CCN1[C@@H]1O[C@H](CO)[C@H](O)[C@H]1O (stereo not given in full) | inactive
CCC(C)CCCCC(=O)N[C@@H](CCN)C(=O)NC(C(=O)N[C@H](CCN)C(=O)N[C@@H]1CCNC(=O)C([C@@H](C)O)NC(=O)[C@@H](CCN)NC(=O)[C@@H](CCN)NC(=O)[C@@H](CC(C)C)NC(=O)[C@H](Cc2ccccc2)NC(=O)[C@H](CCN)NC1=O)[C@@H](C)O (stereo partly drawn) ({Octanoyl(6-Me)}-[Dab][ξThr(3R)][dDab][dDab][Dab]F[dL][dDab][dDab][ξThr(3R)]; lactam 4-C) | inactive
CC(C)Oc1ccc(C(=O)N[C@H](CNC(=O)CN(C)C)Cc2ccc(-c3cn4cccc([C@H](C)O)c4n3)cc2)cc1Cl | inactive
C[C@H](NC(=O)C(C#N)=Cc1cccc(Br)n1)c1ccccc1 | inactive
Cc1ccc(-n2[nH]c(C)c(N=Nc3cccc(-c4cccc(C(=O)O)c4)c3O)c2=O)cc1C | inactive
CC(=CC(=O)Nc1ccccc1C(=O)O)c1ccc2ccccc2c1 | inactive
COc1cc(C)c(C=CC(C)=CC=CC(C)=CC(=O)O)c(C)c1C | inactive
CC1(C)[C@H](O[C@H]2O[C@H](C(=O)O)[C@@H](O)[C@H](O)[C@H]2O[C@@H]2O[C@H](C(=O)O)[C@@H](O)[C@H](O)[C@H]2O)CC[C@@]2(C)[C@H]1CC[C@]1(C)[C@H]2C(=O)C=C2[C@H]3C[C@@](C)(C(=O)O)CC[C@]3(C)CC[C@]21C | inactive
CCOC(=O)N1CCN([N+]([O-])=NOc2ccc([N+](=O)[O-])cc2C#N)CC1 | inactive
OC[C@@H](O)[C@@H](O)[C@H](O)[C@@H](O)CO | inactive
CC(=O)ON=C1C(c2c(O)[nH]c3cc(Br)ccc23)=Nc2ccccc21 | inactive
CCCCCN=C(N)NN=Cc1c[nH]c2ccc(OC)cc12 | inactive
Cc1noc(-c2ccc(CSCCC(=O)O)cc2)c1NC(=O)OC(C)c1ccccc1Cl (stereo not given) | inactive
COc1cc2c(cc1OC)[C@@H]1C(=O)c3ccc4c(c3O[C@@H]1CO2)C=CC(C)(C)O4 | inactive
CC(=O)O[C@@]12CO[C@H]1C[C@H](O)[C@@]1(C)C(=O)[C@H](O)C3=C(C)[C@@H](OC(=O)C(O)[C@@H](NC(=O)OC(C)(C)C)c4ccccc4)C[C@@](O)([C@@H](OC(=O)c4ccccc4)[C@@H]21)C3(C)C (stereo not given in full) | inactive
COc1ccnc2[nH]cc(C(=O)C(=O)N3CCN(C(=O)c4ccccc4)C[C@@H]3C)c12 | inactive
N#Cc1ccc(COC[C@H]2O[C@@H](n3c(NCc4ccc(Cl)c(Cl)c4)nc4c(N)ncnc43)[C@@H](O)[C@@H]2O)cc1 | inactive
Cc1ccc([N+](=O)[O-])cc1S(=O)(=O)N(C)N=Cc1cnc2ccc(Br)cn12 | inactive
Cc1cnc(Nc2ccc(N3CCN(C)CC3)cc2)nc1Nc1cccc(S(=O)(=O)NC(C)(C)C)c1 | inactive
